Test systems include SK-MEL-2 melanoma; EKVX NSCLC; SN12C renal; UO-31 renal; TK-10 renal; ACHN renal; CAKI-1 renal; A498 renal; CCRF-CEM leukemia; MOLT-4 leukemia; SR leukemia; RPMI-8226 leukemia; OVCAR-8 ovarian; OVCAR-5 ovarian; OVCAR-4 ovarian; SK-OV-3 ovarian; IGROV1 ovarian; OVCAR-3 ovarian; HS 578T breast; NCI/ADR-RES ovarian.
Holding throughout (assay): NCI-60 one-dose screen, 48 h (100 = growth as untreated, 0 = no growth, -100 = all killed)
Details in all cases: 10 µM unless noted

About 83,000 compounds went through this panel and 20% of them were active in at least one assay; those are over-represented in the sample as a whole.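 Negative percent growth values reflect cell death: -40 means 40% of the cells present at the start died, and -100 means all died.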 Unmarked numbers belong to inactive results. Active and inactive are the calls of the source. How the source made its calls: active means growth percent below 10; inactive means the rest.

Turning to `COc1cccc(C2=NN3C(C2)c2cc(Br)cc(OC)c2OC32CCN(Cc3ccccc3)CC2)c1` (stereo not given), the growth in the assay with SK-MEL-2 melanoma is 102%; with EKVX NSCLC it was 94.8%; in the assay on SN12C renal, 98.7%; with UO-31 renal it was 85.3%; in the assay with TK-10 renal it was 108%; in the assay on ACHN renal it was 102%. The growth is 90.3% with CAKI-1 renal; 104% in the assay with A498 renal; 109% with CCRF-CEM leukemia; 106% in the assay with MOLT-4 leukemia; 111% with SR leukemia; 107% in the assay with RPMI-8226 leukemia. Moreover, the growth with OVCAR-8 ovarian is 104%; with OVCAR-5 ovarian, 105%; with OVCAR-4 ovarian, 90.8%; in the assay with SK-OV-3 ovarian, 106%; with IGROV1 ovarian, 98.6%; in the assay on OVCAR-3 ovarian, 105%. Besides, the growth is 94.7% in the assay with HS 578T breast and 105% in the assay on NCI/ADR-RES ovarian.

Consider `COC(=O)c1ccc(NC(=O)c2ccc(-c3cccc([N+](=O)[O-])c3)o2)cc1`, for which the growth in the assay on SK-MEL-2 melanoma was 98.4%; with EKVX NSCLC it was 79%; in the assay on SN12C renal, 97.3%; with UO-31 renal, 72.9%; in the assay with TK-10 renal it was 111%; with ACHN renal, 94.6%. The growth with CAKI-1 renal was 88%; in the assay on A498 renal, 105%; in the assay on CCRF-CEM leukemia, 107%; in the assay with MOLT-4 leukemia, 103%; in the assay with SR leukemia it was 114%; in the assay with RPMI-8226 leukemia, 102%. Further, the growth was 103% in the assay on OVCAR-8 ovarian; 109% with OVCAR-5 ovarian; 92.7% in the assay on OVCAR-4 ovarian; 98.1% in the assay on SK-OV-3 ovarian; 91.6% in the assay with IGROV1 ovarian; 101% with OVCAR-3 ovarian. The results for the growth with HS 578T breast and in the assay on NCI/ADR-RES ovarian were 92.2% and 99%, respectively.

As to `Nc1ccc(-c2cc3c(NCc4ccccc4)ncnc3s2)cc1`, the growth was 85.1% in the assay on SK-MEL-2 melanoma; 57.9% with EKVX NSCLC; 72.6% in the assay on SN12C renal; 58.5% in the assay on UO-31 renal; 50.2% in the assay with TK-10 renal; 52.7% with ACHN renal. The growth is 63.1% with CAKI-1 renal; 52.6% with A498 renal; 81.9% in the assay on CCRF-CEM leukemia; 83.7% in the assay on MOLT-4 leukemia; 81.5% in the assay on SR leukemia; 62.6% in the assay with RPMI-8226 leukemia. Also, the growth in the assay with OVCAR-8 ovarian was 94%; with OVCAR-5 ovarian it was 77%; in the assay with OVCAR-4 ovarian, 60.6%; with SK-OV-3 ovarian it was 102%; in the assay on IGROV1 ovarian, 49.9%; in the assay on OVCAR-3 ovarian, 80%. Moreover, the growth in the assay with HS 578T breast was 86.5%; in the assay on NCI/ADR-RES ovarian, 80.7%.

On to `O=C(/C=C/c1cc(CN2CCOCC2)c(O)c2ncccc12)c1cc(CN2CCOCC2)c(O)c2ncccc12`, for which the growth was 20.7% with SK-MEL-2 melanoma; 23.5% in the assay with EKVX NSCLC; 26.1% in the assay with SN12C renal; 11.1% with UO-31 renal; 22.1% in the assay on TK-10 renal; 9.19% (active) with ACHN renal. Further, the growth is 14.1% with CAKI-1 renal; 32.4% in the assay on A498 renal; 26.9% with CCRF-CEM leukemia; 31.1% in the assay with MOLT-4 leukemia; 8.01% (active) in the assay on SR leukemia; 6.02% (active) with RPMI-8226 leukemia. Further, the growth in the assay on OVCAR-8 ovarian is 15.2%; with OVCAR-5 ovarian, 28.3%; in the assay on OVCAR-4 ovarian it was 30.3%; with SK-OV-3 ovarian it was -21.8% (active); in the assay on IGROV1 ovarian, 15.4%; with OVCAR-3 ovarian, 23.6%. Besides, the growth with HS 578T breast was 27.1%; with NCI/ADR-RES ovarian, 21.4%.

Take `Cn1cc(-c2nonc2-c2cn(C)c3ccc(F)cc23)c2ccccc21`: the growth with SK-MEL-2 melanoma is 30.6%; in the assay on EKVX NSCLC, 47.6%; in the assay on SN12C renal, 33.8%; in the assay on UO-31 renal, 26.9%; with TK-10 renal, 60.6%; in the assay with ACHN renal, 38.7%. In addition, the growth in the assay on CAKI-1 renal is 26.2%; in the assay on A498 renal it was -2.88% (active); in the assay with CCRF-CEM leukemia it was 14.9%; in the assay on MOLT-4 leukemia, 15.9%; in the assay with SR leukemia it was 31.3%; in the assay with RPMI-8226 leukemia, 13.5%. The growth in the assay with OVCAR-8 ovarian is 28.5%; with OVCAR-5 ovarian, 41.5%; in the assay with OVCAR-4 ovarian, 41.6%; in the assay with SK-OV-3 ovarian it was 41.5%; with IGROV1 ovarian, 24.6%; in the assay on OVCAR-3 ovarian, -18.9% (active). In addition, the growth with HS 578T breast is 3.84% (active); in the assay with NCI/ADR-RES ovarian, 4.44% (active).

On to `CC(C)C[C@@H](NC(=O)[C@@H](Cc1ccccc1)NC(=O)c1cnccn1)B1Oc2ccc(C[C@H](NC(=O)[C@H](Cc3ccc4c(c3)OB([C@@H](CC(C)C)NC(=O)[C@@H](Cc3ccccc3)NC(=O)c3cnccn3)O4)NC(=O)[C@@H](N)CC3CCC4OB([C@@H](CC(C)C)NC(=O)[C@@H](CC5CCCCC5)NC(=O)C5CNCCN5)OC4C3)C(=O)NCCCC[C@@H]3NC(=O)[C@@H](Cc4ccccc4)NC(=O)[C@H](CC(=O)O)NC(=O)CNC(=O)[C@H](CCCNC(=N)N)NC3=O)cc2O1` (stereo not given in full), for which the growth with SK-MEL-2 melanoma was -15.9% (active); with EKVX NSCLC it was -16.4% (active); in the assay with SN12C renal, -40.2% (active); in the assay on UO-31 renal, -27.2% (active); with TK-10 renal it was -77.8% (active); in the assay with ACHN renal, -11.9% (active). Besides, the growth is -40.9% (active) with CAKI-1 renal; -96% (active) with A498 renal; 2.22% (active) with CCRF-CEM leukemia; 1.17% (active) in the assay on MOLT-4 leukemia; 1.49% (active) with SR leukemia; 0.76% (active) in the assay on RPMI-8226 leukemia. The growth in the assay with OVCAR-8 ovarian is -45.3% (active); in the assay on OVCAR-5 ovarian it was -31% (active); with OVCAR-4 ovarian, -26.7% (active); with SK-OV-3 ovarian, -30% (active); in the assay with IGROV1 ovarian it was -8.65% (active); in the assay with OVCAR-3 ovarian, -49.3% (active). For the same compound, the growth in the assay on HS 578T breast is 5.06% (active); with NCI/ADR-RES ovarian, -8.71% (active).

On to `O=C1C=C(OCC=C(Cl)Cl)C(=O)c2ccccc21`, for which the growth is 69.8% with SK-MEL-2 melanoma; 93.3% in the assay with EKVX NSCLC; 84.5% in the assay with SN12C renal; 59% in the assay on UO-31 renal; 122% with TK-10 renal; 64% in the assay with ACHN renal. The growth in the assay with CAKI-1 renal is 93.4%; in the assay with A498 renal, 97.7%; in the assay on CCRF-CEM leukemia, 28.7%; in the assay on MOLT-4 leukemia it was 71%; with SR leukemia it was 51.6%; in the assay on RPMI-8226 leukemia it was 45.6%. Besides, the growth with OVCAR-8 ovarian was 71.5%; in the assay with OVCAR-5 ovarian it was 116%; in the assay with OVCAR-4 ovarian it was 15.9%; with SK-OV-3 ovarian it was 102%; in the assay on IGROV1 ovarian, 75.6%; in the assay on OVCAR-3 ovarian it was 32.2%. In addition, the results for the growth in the assay with HS 578T breast and in the assay on NCI/ADR-RES ovarian were 55.5% and 33.8%, respectively.
